{
  "source": "ChEMBL document CHEMBL3988442",
  "about": "“University of Dundee, Small-Polar-MMV Screening Library” (2021)",
  "molecular_target": "T1, Methionyl-tRNA synthetase, putative (Leishmania donovani (strain BPK282A1)) (UniProt E9BF75)",
  "T1 sequence (whole entry)": "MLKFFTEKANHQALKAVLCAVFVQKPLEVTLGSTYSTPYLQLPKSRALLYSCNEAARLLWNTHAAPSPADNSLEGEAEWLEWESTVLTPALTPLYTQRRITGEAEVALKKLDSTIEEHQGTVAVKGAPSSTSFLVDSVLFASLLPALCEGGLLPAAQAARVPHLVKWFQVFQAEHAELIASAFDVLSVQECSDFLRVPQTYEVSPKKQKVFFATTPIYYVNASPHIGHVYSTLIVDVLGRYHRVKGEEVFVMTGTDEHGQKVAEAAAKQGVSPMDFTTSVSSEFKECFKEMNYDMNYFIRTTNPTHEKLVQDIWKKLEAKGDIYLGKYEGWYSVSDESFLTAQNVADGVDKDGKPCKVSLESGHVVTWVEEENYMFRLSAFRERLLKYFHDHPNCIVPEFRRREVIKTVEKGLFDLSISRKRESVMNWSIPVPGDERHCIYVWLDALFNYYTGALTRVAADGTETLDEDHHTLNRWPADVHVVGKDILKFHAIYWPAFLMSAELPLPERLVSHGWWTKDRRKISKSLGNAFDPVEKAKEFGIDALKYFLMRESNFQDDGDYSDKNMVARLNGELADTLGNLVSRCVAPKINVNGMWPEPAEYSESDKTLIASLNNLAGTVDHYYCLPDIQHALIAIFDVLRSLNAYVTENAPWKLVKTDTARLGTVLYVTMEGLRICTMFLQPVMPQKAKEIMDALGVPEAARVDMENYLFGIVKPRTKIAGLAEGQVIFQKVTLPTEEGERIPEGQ",
  "test": "Leishmania donovani Methionine tRNA synthetase (LdMetRS):v7. Dose response assay",
  "assay_type": "functional",
  "design": "conc 80 nM, time 150 minutes",
  "data": [
    {"compound": "Nc1nc(CSc2ncccn2)nc2sc3c(c12)CCCC3", "values": [
      {"measurement": "PXC50", "setting": "MAX_EFFECT 24.53333333", "value": "< 4"},
      {"measurement": "PXC50", "setting": "MAX_EFFECT 26.98412698", "value": "< 4"}
    ]},
    {"compound": "CCN(CC)C(=O)CN(C)c1nc(C)nc2sc(-c3ccccc3)cc12", "values": [
      {"measurement": "PXC50", "setting": "MAX_EFFECT 23.46666667", "value": "< 4"},
      {"measurement": "PXC50", "setting": "MAX_EFFECT 30.15873016", "value": "< 4"}
    ]},
    {"compound": "Cc1nccn1CCCn1cncc1-c1ccc2c(c1)CC(C)N2C", "note": "(stereo not given)", "values": [
      {"measurement": "PXC50", "setting": "MAX_EFFECT 28.57142857", "value": "< 4"},
      {"measurement": "PXC50", "setting": "MAX_EFFECT 43.36448598", "value": "< 4"}
    ]},
    {"compound": "Cc1nc(N2CCCCC2)c2c(-c3cccs3)csc2n1", "values": [
      {"measurement": "PXC50", "setting": "MAX_EFFECT 30.98236776", "value": "< 4"},
      {"measurement": "PXC50", "setting": "MAX_EFFECT 31.29770992", "value": "< 4"}
    ]},
    {"compound": "Cc1cc(C)n(-c2nc(N3CCCC3)c3c4c(sc3n2)CCCC4)n1", "values": [
      {"measurement": "PXC50", "setting": "MAX_EFFECT 18.42105263", "value": "< 4"},
      {"measurement": "PXC50", "setting": "MAX_EFFECT 18.75", "value": "< 4"}
    ]},
    {"compound": "O=C(NCC1CCCCN1C(=O)c1cccc2ccccc12)c1ccccc1", "note": "(stereo not given)", "values": [
      {"measurement": "PXC50", "setting": "BOTTOM 0.770786067, HILLSLOPE 2.128077678, MAX_EFFECT 96.73659674, TOP 102.5562093", "value": 4.68},
      {"measurement": "PXC50", "setting": "BOTTOM 1.426381969, HILLSLOPE 1.713383958, MAX_EFFECT 97.20930233, TOP 108.6916663", "value": 4.55}
    ]},
    {"compound": "Cc1nc(N2CCNC(=O)CC2C)c2c(-c3ccccc3)csc2n1", "note": "(stereo not given)", "values": [
      {"measurement": "PXC50", "setting": "MAX_EFFECT 10.43256997", "value": "< 4"},
      {"measurement": "PXC50", "setting": "MAX_EFFECT 12.34256927", "value": "< 4"}
    ]},
    {"compound": "OCCN1CCC(F)(F)C2(CCN(c3cnccn3)C2)C1", "note": "(stereo not given)", "values": [
      {"measurement": "PXC50", "setting": "MAX_EFFECT 3.174603175", "value": "< 4"},
      {"measurement": "PXC50", "setting": "MAX_EFFECT 14.57943925", "value": "< 4"}
    ]},
    {"compound": "CC(C)C[C@H](N)COc1ccc(-c2ccccc2)c(F)c1", "values": [
      {"measurement": "PXC50", "setting": "MAX_EFFECT 23.6673774", "value": "< 4"},
      {"measurement": "PXC50", "setting": "MAX_EFFECT 25.46583851", "value": "< 4"}
    ]},
    {"compound": "CC(=O)NCCNc1nc(-c2cccnc2)nc2sc(C)c(C)c12", "values": [
      {"measurement": "PXC50", "setting": "MAX_EFFECT 9.574468085", "value": "< 4"},
      {"measurement": "PXC50", "setting": "MAX_EFFECT 10.3626943", "value": "< 4"}
    ]},
    {"compound": "Nc1noc2ccc(-c3cnc4ccc(NCCN5CCS(=O)(=O)CC5)nn34)cc12", "values": [
      {"measurement": "PXC50", "setting": "MAX_EFFECT 6.106870229", "value": "< 4"},
      {"measurement": "PXC50", "setting": "MAX_EFFECT 10.52631579", "value": "< 4"}
    ]},
    {"compound": "Cc1nc(NCCCS(N)(=O)=O)c2c(-c3cccs3)csc2n1", "values": [
      {"measurement": "PXC50", "setting": "MAX_EFFECT 6.297229219", "value": "< 4"},
      {"measurement": "PXC50", "setting": "MAX_EFFECT 6.870229008", "value": "< 4"}
    ]},
    {"compound": "COC(=O)CCNc1nc(CN2CCCCC2)nc2sc3c(c12)CCC3", "values": [
      {"measurement": "PXC50", "setting": "MAX_EFFECT 7.808564232", "value": "< 4.31"},
      {"measurement": "PXC50", "setting": "MAX_EFFECT 7.888040712", "value": "< 4"}
    ]},
    {"compound": "CC(C)C[C@H](N)COc1ccccc1C(=O)c1ccccc1", "values": [
      {"measurement": "PXC50", "setting": "MAX_EFFECT 1.863354037", "value": "< 4"},
      {"measurement": "PXC50", "setting": "MAX_EFFECT -0.213219616", "value": "< 4"}
    ]},
    {"compound": "Cc1nc(N2CCN(C(=O)C3CC3)CC2)c2c3c(sc2n1)CC(C)CC3", "note": "(stereo not given)", "values": [
      {"measurement": "PXC50", "setting": "MAX_EFFECT 43.2160804", "value": "< 4"},
      {"measurement": "PXC50", "setting": "MAX_EFFECT 47.91154791", "value": "< 4"}
    ]},
    {"compound": "CCN(CC)c1ccc2ccc(C(=O)N(CCOC)CCOC)cn12", "values": [
      {"measurement": "PXC50", "setting": "MAX_EFFECT 40.55555556", "value": "< 4"},
      {"measurement": "PXC50", "setting": "MAX_EFFECT 42.72300469", "value": "< 4"}
    ]},
    {"compound": "Cc1nc(NCc2cccnc2)c2c3c(sc2n1)CCC3", "values": [
      {"measurement": "PXC50", "setting": "MAX_EFFECT 6.361323155", "value": "< 4"},
      {"measurement": "PXC50", "setting": "MAX_EFFECT 13.85390428", "value": "< 4"}
    ]},
    {"compound": "CCc1nc(NCCCOC(C)C)c2c3c(sc2n1)CCC3", "values": [
      {"measurement": "PXC50", "setting": "MAX_EFFECT 10.56511057", "value": "< 4"},
      {"measurement": "PXC50", "setting": "MAX_EFFECT 12.06030151", "value": "< 4"}
    ]},
    {"compound": "Cc1sc2nc(CN3CCOCC3)nc(NCC3CCCO3)c2c1C", "note": "(stereo not given)", "values": [
      {"measurement": "PXC50", "setting": "MAX_EFFECT 9.836065574", "value": "< 4"},
      {"measurement": "PXC50", "setting": "MAX_EFFECT 10.69518717", "value": "< 4"}
    ]},
    {"compound": "Cc1sc2nc(CN3CCOCC3)nc(NC3CCS(=O)(=O)C3)c2c1C", "note": "(stereo not given)", "values": [
      {"measurement": "PXC50", "setting": "MAX_EFFECT 9.625668449", "value": "< 4"},
      {"measurement": "PXC50", "setting": "MAX_EFFECT 10.38251366", "value": "< 4"}
    ]},
    {"compound": "Cc1nc(NCc2cccnc2)c2c3c(sc2n1)CC(C)CC3", "note": "(stereo not given)", "values": [
      {"measurement": "PXC50", "setting": "MAX_EFFECT 20.10178117", "value": "< 4"},
      {"measurement": "PXC50", "setting": "MAX_EFFECT 27.4559194", "value": "< 4"}
    ]},
    {"compound": "Cc1nc(NCC(=O)O)c2c3c(sc2n1)CCC3", "values": [
      {"measurement": "PXC50", "setting": "MAX_EFFECT 4.834605598", "value": "< 4"},
      {"measurement": "PXC50", "setting": "MAX_EFFECT 5.289672544", "value": "< 4"}
    ]},
    {"compound": "CCc1nc(NCCCO)c2cc(CC)sc2n1", "values": [
      {"measurement": "PXC50", "setting": "MAX_EFFECT 1.262626263", "value": "< 4"},
      {"measurement": "PXC50", "setting": "MAX_EFFECT 8.163265306", "value": "< 4"}
    ]},
    {"compound": "Cc1nc(NCC2COCCO2)c2c3c(sc2n1)CCC3", "note": "(stereo not given)", "values": [
      {"measurement": "PXC50", "setting": "MAX_EFFECT 5.303030303", "value": "< 4"},
      {"measurement": "PXC50", "setting": "MAX_EFFECT 6.632653061", "value": "< 4"}
    ]},
    {"compound": "Nc1nc(-c2cccs2)cc(C(F)(F)F)n1", "values": [
      {"measurement": "PXC50", "setting": "MAX_EFFECT 6.382978723", "value": "< 4"},
      {"measurement": "PXC50", "setting": "MAX_EFFECT 7.772020725", "value": "< 4"}
    ]},
    {"compound": "CC(C)C[C@H](N)COc1ccccc1-c1ccnn1C", "values": [
      {"measurement": "PXC50", "setting": "MAX_EFFECT 4.572564612", "value": "< 4"},
      {"measurement": "PXC50", "setting": "MAX_EFFECT 5.733944954", "value": "< 4"}
    ]},
    {"compound": "Cc1nc(N2CCNC(=O)C2)c2c(CC(C)C)csc2n1", "values": [
      {"measurement": "PXC50", "setting": "MAX_EFFECT 4.371584699", "value": "< 4"},
      {"measurement": "PXC50", "setting": "MAX_EFFECT 6.951871658", "value": "< 4"}
    ]},
    {"compound": "Cc1sc2nc(C(F)(F)F)nc(N3CCN(S(C)(=O)=O)CC3)c2c1C", "values": [
      {"measurement": "PXC50", "setting": "MAX_EFFECT 4.699738903", "value": "< 4"},
      {"measurement": "PXC50", "setting": "MAX_EFFECT -2.872062663", "value": "< 4"}
    ]},
    {"compound": "Cc1nc(NCC(=O)O)c2cc(-c3ccccc3)sc2n1", "values": [
      {"measurement": "PXC50", "setting": "MAX_EFFECT 8.533333333", "value": "< 4"},
      {"measurement": "PXC50", "setting": "MAX_EFFECT 10.58201058", "value": "< 4"}
    ]},
    {"compound": "CCc1nc(N2CCN(c3ncccn3)CC2)c2cc(C)sc2n1", "values": [
      {"measurement": "PXC50", "setting": "MAX_EFFECT 13.86666667", "value": "< 4"},
      {"measurement": "PXC50", "setting": "MAX_EFFECT 15.34391534", "value": "< 4"}
    ]}
  ]
}
